Test results as given in PubChem BioAssay.
Activity calls are given as the source filed them. Unless noted, no stated cut-off is given here; in the data, active means inhibition above about 80%; inactive means the rest.

Key:
[1] = RCMB18 cell growth, single agent and combined, cisplatin and BGB IC40 combos (AID 1671462); details: RCMB18 medulloblastoma cells, stronger effect = higher value;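 further: cells exposed to compound for four days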
[2] = CRL1545 cell growth, single agent and combined, cisplatin and BGB IC20 combos (AID 1671464); details: CRL1545 osteosarcoma cells, stronger effect = higher value;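 further: cells exposed to compound for 96 hours before readout; 0% = vehicle DMSO and 100% = high DMSO killing control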
[3] = growth inhibition, single agent or in combination, cell-based, chromothripsis tumors, cisplatin or BGB combos (AID 1671449); details: LFS_MB_P medulloblastoma cells;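 further: cells exposed for 96 hours; 0% = vehicle DMSO and 100% = killing by high DMSO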
[4] = growth inhibition, single agent and combos, cell-based, chromothripsis tumors, cisplatin or BGB combos (AID 1671450); details: HDN33 neuroblastoma cells, stronger effect = higher value;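 further: cells exposed to compound for four days; 0% = vehicle DMSO and 100% = cell killing by high DMSO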
[5] = growth inhibition, single agents and combos, ICB984, cell-based, cisplatin or BGB combos, synergistic combos for chromothripsis tumors (AID 1671451; call rule not given here;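 further: cells exposed for 96 hours before readout; 0% = vehicle DMSO and 100% = killing by high DMSO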); details: ICB984 medulloblastoma cells, drug combinations, stronger effect = higher value
[6] = growth inhibition, single agents and combos, LFS_MB_1R, cell-based, cisplatin or BGB combos, synergistic combos for chromothripsis tumors (AID 1671452); details: LFS_MB_1R medulloblastoma cells, stronger effect = higher value;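 further: cells exposed for 96 hours before readout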
[7] = growth inhibition, single agents and combos, HTB85, cell-based, BGB or cisplatin IC20 combos, synergistic combos for chromothripsis tumors (AID 1671453); details: HTB85 osteosarcoma cells, drug combinations, stronger effect = higher value;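 further: cells exposed for 96 hours before readout; 0% = vehicle DMSO and 100% = high DMSO killing control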
[8] = growth inhibition, single agents and combos, CRL2098, cell-based, BGB or cisplatin IC20 combos, synergistic combos for chromothripsis tumors (AID 1671454); details: CRL2098 osteosarcoma cells, drug combinations, stronger effect = higher value;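 further: cells exposed for 96 h before readout; 0% = vehicle DMSO and 100% = killing by high DMSO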
[9] = growth inhibition, single agents and combos, HD-MB03, cell-based, BGB or cisplatin IC20 combos, synergistic combos for chromothripsis tumors (AID 1671455; in the data active means inhibition above about 83%;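 further: 0% = vehicle DMSO and 100% = high DMSO as cytotoxic control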); details: HD-MB03 medulloblastoma cells, stronger effect = higher value
[10] = growth inhibition, single agents and combos, UWB1.289, cell-based, BGB or cisplatin combos, synergistic combos for chromothripsis tumors (AID 1671456); details: UWB1.289 ovarian carcinoma cells, stronger effect = higher value;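 further: cells exposed to compound for four days; 0% = vehicle DMSO and 100% = killing by high DMSO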
[11] = growth inhibition, single agents and combos, LFS_MB_2R, cell-based, cisplatin combos, synergistic combos for chromothripsis tumors (AID 1671457); details: LFS_MB_2R medulloblastoma cells, stronger effect = higher value;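 further: cells exposed to compound for four days before readout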
[12] = growth inhibition, MDA-MB-436, cell-based, BGB or cisplatin combos, synergistic combos for chromothripsis tumors (AID 1671458; call rule not given here;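 further: cells exposed for 96 hours; 0% = vehicle DMSO and 100% = killing by high DMSO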); details: MDA-MB-436 breast carcinoma growth inhibition, drug combinations, stronger effect = higher value
[13] = UWB1.289_BRCA1 ovarian cancer growth, cell-based, BGB or cisplatin combinations (AID 1671459); details: UWB1.289 BRCA1 ovarian carcinoma, drug combinations, stronger effect = higher value
[14] = drug combination toxicity in non-malignant astrocytes – cell-based, BGB or cisplatin IC20 combos, cytotoxicity control for chromothriptic childhood tumor combination screen (AID 1671460); details: Human astrocytes, viability inhibition, drug combinations, at 0.5 µM, stronger effect = higher value;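 further: cells exposed to compounds for 96 hours before viability readout; 0% = vehicle and 100% = killing control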
[15] = BT084 cell growth, single and combined drugs, ICGC_MB145, cisplatin and BGB IC40 combos (AID 1671461); details: BT084 medulloblastoma cells, drug combinations, stronger effect = higher value;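 further: cells exposed to drugs for 96 hours; 0% = vehicle DMSO and 100% = high DMSO full killing control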
[16] = measured here: BGB IC40 combination, at 0.05 µM
[17] = measured here: combination with cisplatin, at 0.5 µM
[18] = measured here: with BGB IC20 combination, at 0.5 µM
[19] = measured here: with cisplatin IC20 combination, at 0.5 µM
[20] = measured here: combination with BGB IC40, at 0.05 µM
[21] = measured here: combination with cisplatin, at 5 µM

CON=C1CN(c2nc3c(cc2F)c(=O)c(C(=O)O)cn3C2CC2)CC1CN (stereo unspecified)
inhibition [1, 16]: -6.9% | inhibition [1, 17]: 6.35% | inhibition ([1]; single agent, at 5 µM): -19.4% | inhibition ([2]; at 0.5 µM): -0.16% (inactive) | inhibition [2, 18]: -14.3% | inhibition [2, 19]: 5.39% | inhibition ([2]; single agent, at 0.05 µM): 4.29% | inhibition ([2]; single agent, at 5 µM): 16.8%

COc1ccc(-c2nc(-c3cc(C(F)(F)F)cc(C(F)(F)F)c3)n(Cc3ccc(C(N)=O)cc3)c2-c2ccc(OC)cc2)cc1
inhibition ([3]; at 0.5 µM, stronger effect = higher value): -25% (inactive) | inhibition ([3]; measured here: combination with BGB IC20, at 0.005 µM): -26.9% | inhibition ([3]; measured here: combination with BGB IC40, at 0.005 µM): -58.7% | inhibition [3, 20]: -38.9% | inhibition ([3]; measured here: combination with cisplatin, at 0.5 µM, stronger effect = higher value): -39.3% | inhibition ([3]; measured here: combination with cisplatin, at 5 µM, stronger effect = higher value): -39.4% | inhibition ([4]; BGB combo, at 5 µM): -37.8% | inhibition ([4]; at 0.5 µM): 0.84% (inactive) | inhibition ([4]; cisplatin combo, at 5 µM): -22.8% | inhibition [4, 18]: 36.9% | inhibition [4, 19]: -4.78% | inhibition ([4]; single agent, at 5 µM): -31.8% | inhibition ([5]; BGB IC20 combo, at 0.005 µM): -2.07% | inhibition ([5]; BGB IC40 combo, at 0.005 µM): -30.8% | inhibition ([5]; BGB IC40 combo, at 0.05 µM): -25.1% | inhibition ([5]; at 0.5 µM): -9.24% (inactive) | inhibition ([5]; cisplatin combo, at 0.05 µM): -31.6% | inhibition ([5]; cisplatin combo, at 0.5 µM): -14.1% | inhibition ([5]; cisplatin combo, at 5 µM): -32.9% | inhibition ([5]; measured here: 5 uM single agent, at 5 µM): -2.84% | inhibition ([6]; at 0.5 µM): -33.2% (inactive) | inhibition [6, 20]: -28.8% | inhibition [6, 17]: -57.5% | inhibition [6, 21]: -46.5% | inhibition ([7]; at 0.5 µM): -24.2% (inactive) | inhibition ([7]; measured here: with BGB IC20, at 0.5 µM): -10.5% | inhibition ([7]; measured here: with BGB IC20, at 5 µM): -7.08% | inhibition ([7]; measured here: with cisplatin IC20, at 0.5 µM): -32.4% | inhibition ([7]; measured here: with cisplatin IC20, at 5 µM): -14.9% | inhibition ([7]; single agent, at 5 µM): 13.9% | inhibition ([8]; at 0.5 µM): -66.2% (inactive) | inhibition ([8]; measured here: combination with BGB at IC20, at 0.5 µM): -72.7% | inhibition ([8]; measured here: combination with cisplatin at IC20, at 0.5 µM): -56.3% | inhibition ([9]; at 0.5 µM): -5.54% (inactive) | inhibition ([9]; measured here: combo with BGB at IC20, at 0.5 µM): -5.38% | inhibition ([9]; measured here: combo with cisplatin at IC20, at 0.5 µM): 0.332% | inhibition ([10]; at 0.5 µM): -10.7% (inactive) | inhibition ([10]; measured here: inhibition with BGB combination, at 0.05 µM): -23.7% | inhibition ([10]; measured here: inhibition with cisplatin combination, at 0.05 µM): -19.3% | inhibition ([11]; at 0.5 µM): -16.7% (inactive) | inhibition [11, 17]: -7.64% | inhibition [11, 21]: -13.3% | inhibition ([12]; at 0.5 µM): -7.79% (inactive) | inhibition ([12]; measured here: BGB combination, at 0.5 µM): -10.8% | inhibition ([12]; measured here: BGB combination, at 5 µM): -8.02% | inhibition ([12]; measured here: cisplatin combination, at 0.5 µM): -12.9% | inhibition ([12]; measured here: cisplatin combination, at 5 µM): -13.3% | inhibition ([13]; BGB combination, concentration series, at 5 µM): 4.42% | inhibition ([13]; at 0.5 µM): -9.42% (inactive) | inhibition ([13]; cisplatin combination, concentration series, at 5 µM): 7.4% | inhibition [14]: 5.71% (inactive) | inhibition ([14]; measured here: combo with BGB IC20): 1.56% | inhibition ([14]; measured here: combo with cisplatin IC20): 6.54% | inhibition ([15]; at 0.5 µM): -7.83% (inactive) | inhibition ([15]; cisplatin combination, at 0.5 µM): -5.41% | inhibition ([15]; cisplatin combination, at 5 µM): -208% | inhibition ([15]; measured here: BGB IC40 combination 0.05 uM, at 0.05 µM): -36.9% | inhibition ([15]; single agent, at 5 µM): -5.53% | inhibition ([1]; at 0.5 µM): -23% (inactive) | inhibition ([1]; cisplatin combo, at 5 µM): -55.8% | inhibition [1, 16]: -13.9% | inhibition [1, 17]: -29.4% | inhibition ([1]; single agent, at 5 µM): -12.6% | inhibition ([2]; at 0.5 µM): 21.1% (inactive) | inhibition [2, 18]: -22.6% | inhibition [2, 19]: 42.1% | inhibition ([2]; single agent, at 0.05 µM): -21.9% | inhibition ([2]; single agent, at 5 µM): -24.7%
